Results on 20 molecules are retold here after PubChem BioAssay (NCI).

Structures are written as SMILES. Compounds without any hit were thinned out: in the full panel of roughly 79,000, 15% have a hit. A number with no mark means an inactive call. Active and inactive are the calls of the source. Cut-off read from the data, not from the text of the source: active = growth inhibition above about 70%; inactive = the rest.

Experiment [1] in a line: NCI Yeast Anticancer Drug Screen. Data for the rad50 strain (AID 155).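 Note: 0% = growth of vehicle-only cultures of the same strain.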 To be noted: S. cerevisiae rad50 strain growth inhibition; at 50.0 µM; hits give high values. The gist of the method:
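Relative growth inhibition (compound vs vehicle) was measured in yeast with a defined repair-gene alteration.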

Experiment [2] in a line: NCI Yeast Anticancer Drug Screen. Data for the mec2-1 strain (AID 157). To be noted: S. cerevisiae mec2-1 strain, at 50.0 µM, hits give high values. The method in brief: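 Readout is yeast growth inhibition, normalised to vehicle-treated controls, in the mec2-1 strain exposed to compound.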
A short description of experiment [3]: NCI Yeast Anticancer Drug Screen. Data for the sgs1 mgt1 strain (AID 161).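 Note: 0% = growth of cultures given vehicle only.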 To be noted: S. cerevisiae sgs1 mgt1 strain, at 50.0 µM, hits give high values. The method in brief: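 Compounds are added to genetically altered yeast, and growth is compared with cultures given vehicle alone to give percent inhibition.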
A short description of experiment [4]: NCI Yeast Anticancer Drug Screen. Data for the cln2 rad14 strain (AID 165).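 Note: 0% = growth equal to vehicle treated cultures.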 To be noted: S. cerevisiae cln2 rad14 strain, at 50.0 µM, hits give high values. The gist of the method:
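Relative to vehicle controls, growth inhibition of compound-treated cln2 rad14 yeast was recorded.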

A short description of experiment [5]: NCI Yeast Anticancer Drug Screen. Data for the bub3 strain (AID 167). Conditions: S. cerevisiae bub3 mutant strain, at 50.0 µM, hits give high values. The method in brief:
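Screening used yeast with an engineered genetic alteration affecting cell cycle control. Compound-exposed cultures were compared with vehicle cultures, and reduced growth was taken as inhibition.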

Experiment [6] can be described thus: NCI Yeast Anticancer Drug Screen. Data for the mlh1 rad18 strain (AID 175). Conditions: S. cerevisiae mlh1 rad18 strain growth inhibition; at 50.0 µM; hits give high values. The method in brief:
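Test agents were incubated with a yeast strain of defined genotype (DNA damage repair defect). Inhibition of growth was derived by comparison with vehicle-exposed cultures.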

With `ClCCN(CCCN(CCCl)c1ccccc1)c1ccccc1`, the growth inhibition in experiment [1] is 11.8%; in experiment [2], 12.7%; in experiment [3] it was 32.5%; in experiment [4], -8.25%; in experiment [5] it was -5.1%; in experiment [6], -27.9%.

Turning to `O=C(Nc1ccccc1)Nc1ccc(N(CCCl)CCCl)cc1`, the growth inhibition in experiment [1] is 21.8%; in experiment [2], 18.6%; in experiment [3], 10.8%; in experiment [4], 13.5%; in experiment [5] it was 13.7%; in experiment [6], 31.8%.

Regarding `O=[P+](O)c1cccnc1`, the growth inhibition in experiment [1] was 6.6%; in experiment [2] it was -8.05%; in experiment [3], 14.2%; in experiment [4], 17.4%; in experiment [5] it was 16.7%; in experiment [6], 13.8%.

With `CC(Cl)CN(CC(C)Cl)C(=O)Oc1ccc(CC(N)C(=O)O)cc1` (stereo not given), the growth inhibition in experiment [1] was 31.1%; in experiment [2] it was 0.7%; in experiment [3], 25.4%; in experiment [4], -20.6%; in experiment [5] it was -0.1%; in experiment [6] it was 20.3%.

In the case of `Cc1ccc(C(=O)CN)cc1`, the growth inhibition was 10.4% in experiment [1]; 0.05% in experiment [2]; -1.35% in experiment [3]; 4% in experiment [4]; 3.45% in experiment [5]; -9.5% in experiment [6].

Turning to `O=[N+]([O-])c1c(Cl)cc(Cl)c([N+](=O)[O-])c1Cl`, the growth inhibition in experiment [1] is 15.6%; in experiment [2], 5.25%; in experiment [3] it was 17.1%; in experiment [4], 3.9%; in experiment [5], 2.85%; in experiment [6], 32.1%.

As for `O=[C-]C(F)(F)F.[C-]#[O+].[C-]#[O+].[C-]#[O+].[Mo].[c-]1[c-][c-][cH-][c-]1`, the growth inhibition in experiment [1] is 5.2%; in experiment [2], 13.3%; in experiment [3], 0.8%; in experiment [4] it was 25.9%; in experiment [5] it was 21.4%; in experiment [6], 7.05%.

`O=P(N=C=S)(N=C=S)N=C=S`: the growth inhibition in experiment [1] is 5.45%; in experiment [2], 6.6%; in experiment [3], 9.4%; in experiment [4] it was -11.6%; in experiment [5], 0.4%; in experiment [6], -12.8%.

With `CCOP(=O)(O)C1CCCC(C)[N-]1.CCOP(=O)(O)C1CCCC(C)[N-]1.CCOP(=O)(O)C1CCCC(C)[N-]1.[Ti+3]` (stereo not given), the growth inhibition is 1.7% in experiment [1]; 0.1% in experiment [2]; -6.55% in experiment [3]; -24.1% in experiment [4]; -6.3% in experiment [5]; 2.6% in experiment [6].

Regarding `CCOc1ccccc1C=C(C#N)C#N`, the growth inhibition in experiment [1] was -2.25%; in experiment [2] it was 6%; in experiment [3] it was 19.1%; in experiment [4], 12.2%; in experiment [5], 1.75%; in experiment [6] it was -4.15%.

Regarding `O=P(Oc1ccccc1)(Oc1ccccc1)C(O)c1ccccc1` (stereo not given), the growth inhibition was 11.2% in experiment [1]; 3.55% in experiment [2]; 16.8% in experiment [3]; 0.65% in experiment [4]; -8.4% in experiment [5]; -2% in experiment [6].

For the molecule `CCC1(O)C(=O)OCc2c1cc1n(c2=O)Cc2cc3cc(N)ccc3nc2-1` (stereo not given), the growth inhibition in experiment [1] is 85% (active); in experiment [2], 88.5% (active); in experiment [3] it was 77.5% (active); in experiment [4], 56.8%; in experiment [5] it was 56.1%; in experiment [6], 72.2% (active).

For `CC(=O)OC1CC2(O)C3CCC4CC(O)CCC4(C)C3CCC2(C)C1C1=CC(=O)OC1` (stereo not given), the growth inhibition in experiment [1] is -11.1%; in experiment [2], -19.9%; in experiment [3], -9.9%; in experiment [4], -6.4%; in experiment [5], -32.4%; in experiment [6] it was -1.75%.

On to `CCOc1cc(OCC)c(OCC)cc1/C=C/[N+](=O)[O-]`, for which the growth inhibition in experiment [1] is 90% (active); in experiment [2], 92.7% (active); in experiment [3], 93.7% (active); in experiment [4], 77% (active); in experiment [5] it was 89.5% (active); in experiment [6] it was 95.2% (active).

On to `C[N+]1(C)CCCC1c1cccnc1` (stereo not given), for which the growth inhibition in experiment [1] is 42.8%; in experiment [2] it was 7.35%; in experiment [3] it was -2.45%; in experiment [4], -15.2%; in experiment [5] it was 14.4%; in experiment [6], 29.9%.

Take `C(=C\C1CC2CCCN2O1)/c1ccccc1` (stereo not given): the growth inhibition is 39.9% in experiment [1]; -20.5% in experiment [2]; 15.2% in experiment [3]; -23.4% in experiment [4]; 2.45% in experiment [5]; 11.2% in experiment [6].

As to `C/C(=N\NS(=O)(=O)c1ccc(C)cc1)C(CN(C)C)C(c1ccccc1)c1c(O)c2ccccc2oc1=O` (stereo not given), the growth inhibition is 59.9% in experiment [1]; 42.2% in experiment [2]; 65.2% in experiment [3]; 52.9% in experiment [4]; 54.7% in experiment [5]; 51.9% in experiment [6].

For `CC1(C)N=C(N)N=C(N)N1c1ccc(CCC(=O)Nc2ccc(S(=O)(=O)F)cc2)cc1`, the growth inhibition in experiment [1] was 27.6%; in experiment [2] it was 87.3% (active); in experiment [3], 76.8% (active); in experiment [4], -28.8%; in experiment [5], -0.55%; in experiment [6] it was 54.1%.

As for `O=C1NC(=S)NC(=O)C1=Cc1ccncc1`, the growth inhibition in experiment [1] is -19%; in experiment [2], -46.9%; in experiment [3], -7.7%; in experiment [4], 9.55%; in experiment [5], -26.9%; in experiment [6] it was -10.3%.

On to `CCCCOP(=S)(N1CCCCC1)N1CCCCC1`, for which the growth inhibition in experiment [1] is -8.15%; in experiment [2], 3.5%; in experiment [3], 5.75%; in experiment [4], 8.3%; in experiment [5], 2.6%; in experiment [6] it was 0.95%.
